Holding throughout (experiment): DAPPL (digital affinity profiling via proximity ligation, sequencing); 10 mM Tris-HCl pH 7.5, 50 mM NaCl, 1 mM DTT, 4% glycerol, room temperature, 30 min; GST-TFs on glutathione beads, 16-mer random dsDNA library, 0.1% formaldehyde crosslink after washing; high values mean tight binding
What all share (conditions): protein: recombinant; tags: N-terminal GST; dsDNA, one strand shown

In one assay the target is T1, ERF (Homo sapiens, UniProt P50548 1-548).
T1 sequence: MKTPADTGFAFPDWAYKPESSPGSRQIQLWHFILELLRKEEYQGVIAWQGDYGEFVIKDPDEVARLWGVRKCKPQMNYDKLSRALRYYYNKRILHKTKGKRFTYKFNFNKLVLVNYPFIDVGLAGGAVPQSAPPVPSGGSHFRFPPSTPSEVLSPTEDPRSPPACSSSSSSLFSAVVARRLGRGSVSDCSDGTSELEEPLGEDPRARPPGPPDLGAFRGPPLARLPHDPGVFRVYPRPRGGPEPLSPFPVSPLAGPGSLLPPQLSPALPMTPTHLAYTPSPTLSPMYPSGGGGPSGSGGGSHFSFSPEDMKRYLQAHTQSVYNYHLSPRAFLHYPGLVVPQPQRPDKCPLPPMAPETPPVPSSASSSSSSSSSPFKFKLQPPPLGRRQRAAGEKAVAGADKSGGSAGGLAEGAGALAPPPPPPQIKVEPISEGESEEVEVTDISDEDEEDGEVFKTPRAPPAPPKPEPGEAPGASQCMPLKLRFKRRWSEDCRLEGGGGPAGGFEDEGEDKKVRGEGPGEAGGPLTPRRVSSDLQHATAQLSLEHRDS
The procedure, abridged: (§1)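 Binding signal is each hexamer's read frequency for a factor divided by its frequency in the tag-only sample. The factors were GST-fused human transcription factors from yeast, captured on glutathione beads, DNA-barcoded and pooled with that sample. Pools were incubated with 200 nmole of a random double-stranded 16-mer DNA library in Tris/NaCl/DTT/glycerol buffer at room temperature for 30 min, then washed, crosslinked with 0.1% formaldehyde, proximity-ligated with BsaI/T4 ligase (1 h, 37 °C), PCR-amplified and sequenced on an Illumina NextSeq500.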

A further assay has as its target T2, ETV3L (Homo sapiens, UniProt Q6ZN32 1-361).
T2 sequence: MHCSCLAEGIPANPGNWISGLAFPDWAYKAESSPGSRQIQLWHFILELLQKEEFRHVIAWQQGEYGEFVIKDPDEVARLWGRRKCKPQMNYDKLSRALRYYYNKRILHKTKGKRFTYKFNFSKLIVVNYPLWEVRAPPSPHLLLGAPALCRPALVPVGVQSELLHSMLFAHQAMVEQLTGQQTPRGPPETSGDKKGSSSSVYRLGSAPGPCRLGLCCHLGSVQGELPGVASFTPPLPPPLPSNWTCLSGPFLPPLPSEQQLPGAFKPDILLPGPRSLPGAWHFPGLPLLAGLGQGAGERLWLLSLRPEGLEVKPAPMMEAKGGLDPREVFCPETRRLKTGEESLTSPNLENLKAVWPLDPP
The procedure, abridged:
as §1

The next assay concerns the target T3, ETS2 (Homo sapiens, UniProt P15036 1-469).
T3 sequence: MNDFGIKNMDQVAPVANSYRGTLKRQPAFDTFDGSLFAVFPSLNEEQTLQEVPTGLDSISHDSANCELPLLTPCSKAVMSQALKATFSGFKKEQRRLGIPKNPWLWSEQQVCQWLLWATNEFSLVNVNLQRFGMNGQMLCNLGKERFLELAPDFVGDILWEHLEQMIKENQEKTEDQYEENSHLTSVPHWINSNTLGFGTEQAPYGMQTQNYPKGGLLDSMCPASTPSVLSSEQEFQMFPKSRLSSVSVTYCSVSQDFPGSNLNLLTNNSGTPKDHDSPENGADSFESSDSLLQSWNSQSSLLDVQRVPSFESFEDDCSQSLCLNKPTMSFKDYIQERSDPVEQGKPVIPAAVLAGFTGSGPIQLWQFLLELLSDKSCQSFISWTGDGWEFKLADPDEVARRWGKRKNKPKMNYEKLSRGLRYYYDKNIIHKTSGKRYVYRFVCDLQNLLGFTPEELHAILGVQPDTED
The method, boiled down:
as §1

The target in the next assay is T4, SPDEF (Homo sapiens, UniProt O95238 1-335).
T4 sequence: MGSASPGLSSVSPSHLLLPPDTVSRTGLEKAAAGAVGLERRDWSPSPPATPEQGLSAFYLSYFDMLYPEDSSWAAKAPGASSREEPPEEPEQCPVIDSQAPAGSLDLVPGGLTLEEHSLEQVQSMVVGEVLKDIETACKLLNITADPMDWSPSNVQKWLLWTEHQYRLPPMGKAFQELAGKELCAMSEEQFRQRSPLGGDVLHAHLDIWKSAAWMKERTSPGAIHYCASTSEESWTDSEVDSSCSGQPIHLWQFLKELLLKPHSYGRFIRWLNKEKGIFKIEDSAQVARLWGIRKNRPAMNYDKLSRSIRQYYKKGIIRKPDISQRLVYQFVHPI
The method, boiled down: as §1

A further assay concerns the target T5, ETV7 (Homo sapiens, UniProt Q9Y603 1-341).
T5 sequence: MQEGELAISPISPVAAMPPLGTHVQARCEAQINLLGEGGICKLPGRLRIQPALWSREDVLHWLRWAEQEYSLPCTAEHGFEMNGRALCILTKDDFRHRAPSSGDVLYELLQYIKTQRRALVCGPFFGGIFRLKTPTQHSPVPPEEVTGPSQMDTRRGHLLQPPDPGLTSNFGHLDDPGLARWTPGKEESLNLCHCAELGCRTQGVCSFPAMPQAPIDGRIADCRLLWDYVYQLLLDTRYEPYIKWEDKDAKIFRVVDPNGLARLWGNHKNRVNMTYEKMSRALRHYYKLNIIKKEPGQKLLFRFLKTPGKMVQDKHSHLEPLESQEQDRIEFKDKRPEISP
The procedure, abridged: as §1

The target of another assay is T6, ELF5 (Homo sapiens, UniProt Q9UKW6-2 1-255).
T6 sequence: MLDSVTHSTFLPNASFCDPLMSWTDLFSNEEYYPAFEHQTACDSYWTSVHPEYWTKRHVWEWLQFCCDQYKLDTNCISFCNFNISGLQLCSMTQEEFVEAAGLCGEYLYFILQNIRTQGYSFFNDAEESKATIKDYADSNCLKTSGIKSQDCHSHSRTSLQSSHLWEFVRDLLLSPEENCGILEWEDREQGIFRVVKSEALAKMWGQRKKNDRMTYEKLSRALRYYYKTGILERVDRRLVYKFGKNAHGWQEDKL
The method, boiled down: as §1

Another assay addresses T7, ETV3 (Homo sapiens, UniProt P41162-2 1-143).
T7 sequence: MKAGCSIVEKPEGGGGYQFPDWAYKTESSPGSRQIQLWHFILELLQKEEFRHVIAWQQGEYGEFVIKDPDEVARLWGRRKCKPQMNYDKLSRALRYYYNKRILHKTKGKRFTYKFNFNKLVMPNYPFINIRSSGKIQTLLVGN
The procedure, abridged:
as §1

The next assay concerns the target ETV6 (Homo sapiens, UniProt P41212 1-452). The procedure, abridged: as §1

Sequence of ETV6 (P41212 whole entry): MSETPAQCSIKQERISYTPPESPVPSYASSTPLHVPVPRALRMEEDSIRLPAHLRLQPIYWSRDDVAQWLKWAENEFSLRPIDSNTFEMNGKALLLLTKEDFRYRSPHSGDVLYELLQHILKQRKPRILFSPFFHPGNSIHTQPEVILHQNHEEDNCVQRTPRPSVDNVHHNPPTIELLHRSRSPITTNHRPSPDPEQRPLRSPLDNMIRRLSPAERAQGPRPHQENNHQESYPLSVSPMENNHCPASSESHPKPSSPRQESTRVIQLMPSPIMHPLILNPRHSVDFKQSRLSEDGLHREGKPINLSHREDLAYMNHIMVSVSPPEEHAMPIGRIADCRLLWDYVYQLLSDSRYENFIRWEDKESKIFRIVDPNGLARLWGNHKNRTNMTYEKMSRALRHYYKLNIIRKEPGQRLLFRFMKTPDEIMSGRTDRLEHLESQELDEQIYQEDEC

For CACCTC, the binding signal with ERF is 1.21 fold enrichment (6-mer frequency, TF over GST control); with ETV3L, 1.18 fold enrichment (6-mer frequency, TF over GST control); with ETS2 it was 1.06 fold enrichment (6-mer frequency, TF over GST control); with SPDEF, 1.17 fold enrichment (6-mer frequency, TF over GST control); with ETV7, 1.17 fold enrichment (6-mer frequency, TF over GST control); with ELF5 it was 1.09 fold enrichment (6-mer frequency, TF over GST control). Moreover, the binding signal with ETV3 is 1.15 fold enrichment (6-mer frequency, TF over GST control); with ETV6, 1.14 fold enrichment (6-mer frequency, TF over GST control).

Turning to TATAGA, the binding signal with ERF is 1.06 fold enrichment (6-mer frequency, TF over GST control); with ETV3L, 1.18 fold enrichment (6-mer frequency, TF over GST control); with ETS2, 1.04 fold enrichment (6-mer frequency, TF over GST control); in the assay with SPDEF, 1.14 fold enrichment (6-mer frequency, TF over GST control); with ETV7, 1.08 fold enrichment (6-mer frequency, TF over GST control); with ELF5, 1.09 fold enrichment (6-mer frequency, TF over GST control). For the same sequence, the binding signal with ETV3 was 1.07 fold enrichment (6-mer frequency, TF over GST control); with ETV6, 1.11 fold enrichment (6-mer frequency, TF over GST control).

As to CCGGCA, the binding signal with ERF was 1.28 fold enrichment (6-mer frequency, TF over GST control); with ETV3L, 1.47 fold enrichment (6-mer frequency, TF over GST control); with ETS2, 1.43 fold enrichment (6-mer frequency, TF over GST control); in the assay with SPDEF it was 1.67 fold enrichment (6-mer frequency, TF over GST control); with ETV7, 1.27 fold enrichment (6-mer frequency, TF over GST control); with ELF5, 1.51 fold enrichment (6-mer frequency, TF over GST control). Besides, the binding signal was 1.45 fold enrichment (6-mer frequency, TF over GST control) in the assay with ETV3 and 1.61 fold enrichment (6-mer frequency, TF over GST control) with ETV6.

Turning to CTTTTA, the binding signal with ERF is 1.39 fold enrichment (6-mer frequency, TF over GST control); with ETV3L it was 1.42 fold enrichment (6-mer frequency, TF over GST control); in the assay with ETS2, 1.32 fold enrichment (6-mer frequency, TF over GST control); with SPDEF, 1.18 fold enrichment (6-mer frequency, TF over GST control); in the assay with ETV7, 1.42 fold enrichment (6-mer frequency, TF over GST control); with ELF5, 1.21 fold enrichment (6-mer frequency, TF over GST control). In addition, the binding signal in the assay with ETV3 was 1.4 fold enrichment (6-mer frequency, TF over GST control); in the assay with ETV6, 1.31 fold enrichment (6-mer frequency, TF over GST control).

Consider CTTACG, for which the binding signal was 1.09 fold enrichment (6-mer frequency, TF over GST control) with ERF; 1.05 fold enrichment (6-mer frequency, TF over GST control) with ETV3L; 1.13 fold enrichment (6-mer frequency, TF over GST control) in the assay with ETS2; 1.1 fold enrichment (6-mer frequency, TF over GST control) in the assay with SPDEF; 1.1 fold enrichment (6-mer frequency, TF over GST control) with ETV7; 1.15 fold enrichment (6-mer frequency, TF over GST control) with ELF5. The binding signal is 1.15 fold enrichment (6-mer frequency, TF over GST control) in the assay with ETV3 and 1 fold enrichment (6-mer frequency, TF over GST control) in the assay with ETV6.

Regarding GAAACT, the binding signal with ERF was 1.03 fold enrichment (6-mer frequency, TF over GST control); in the assay with ETV3L it was 1.22 fold enrichment (6-mer frequency, TF over GST control); in the assay with ETS2 it was 1.22 fold enrichment (6-mer frequency, TF over GST control); with SPDEF, 1.13 fold enrichment (6-mer frequency, TF over GST control); with ETV7, 1.31 fold enrichment (6-mer frequency, TF over GST control); in the assay with ELF5, 1.28 fold enrichment (6-mer frequency, TF over GST control). Besides, the binding signal with ETV3 is 1.16 fold enrichment (6-mer frequency, TF over GST control); with ETV6, 1.2 fold enrichment (6-mer frequency, TF over GST control).

As for ATCTCA, the binding signal is 1.07 fold enrichment (6-mer frequency, TF over GST control) with ERF; 1.13 fold enrichment (6-mer frequency, TF over GST control) with ETV3L; 1.14 fold enrichment (6-mer frequency, TF over GST control) in the assay with ETS2; 1.07 fold enrichment (6-mer frequency, TF over GST control) with SPDEF; 1.15 fold enrichment (6-mer frequency, TF over GST control) with ETV7; 1.09 fold enrichment (6-mer frequency, TF over GST control) with ELF5. Further, the binding signal in the assay with ETV3 was 1.13 fold enrichment (6-mer frequency, TF over GST control); with ETV6, 1.11 fold enrichment (6-mer frequency, TF over GST control).

Source of the values: publication PMC7862700, “An all-to-all approach to the identification of sequence-specific readers for epigenetic DNA modifications on cytosine”.
